Source: PubChem
HePTP inhibitor: human HePTP phosphatase inhibition. inhibition, % at 20 µM. 110,000 compounds, 0.64% hits. P35236. recombinant HePTP phosphatase activity, OD absorbance; in the data active means inhibition above about 50%;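 further: plate controls were vehicle for no effect and reference inhibitor for full effect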
BAP1 block: human BAP1 deubiquitinase inhibition; Q92560; recombinant BAP1, Ub-AMC hydrolysis fluorescence kinetic; active compounds read low; calls only at 20 µM; 72,000 compounds, 0.48% hits;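 active means activity remaining at or below 50% of control, provided the compound also passes the data quality filters; inactive means the rest, including low values that fail the filters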;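 further: 100% = DMSO wells rate and 0% = substrate alone blank rate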
Cdc25B block: inhibitors of human Cdc25B phosphatase. recombinant Cdc25B, OMFP fluorescence Ex485/Em525. inhibition, %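 (compounds tested at 10 µM final in the well)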. AID 368. 65,000 compounds, 0.1% hits. P30305; in the data active means inhibition above about 50%
Target sequence (P30305 whole entry, looked up): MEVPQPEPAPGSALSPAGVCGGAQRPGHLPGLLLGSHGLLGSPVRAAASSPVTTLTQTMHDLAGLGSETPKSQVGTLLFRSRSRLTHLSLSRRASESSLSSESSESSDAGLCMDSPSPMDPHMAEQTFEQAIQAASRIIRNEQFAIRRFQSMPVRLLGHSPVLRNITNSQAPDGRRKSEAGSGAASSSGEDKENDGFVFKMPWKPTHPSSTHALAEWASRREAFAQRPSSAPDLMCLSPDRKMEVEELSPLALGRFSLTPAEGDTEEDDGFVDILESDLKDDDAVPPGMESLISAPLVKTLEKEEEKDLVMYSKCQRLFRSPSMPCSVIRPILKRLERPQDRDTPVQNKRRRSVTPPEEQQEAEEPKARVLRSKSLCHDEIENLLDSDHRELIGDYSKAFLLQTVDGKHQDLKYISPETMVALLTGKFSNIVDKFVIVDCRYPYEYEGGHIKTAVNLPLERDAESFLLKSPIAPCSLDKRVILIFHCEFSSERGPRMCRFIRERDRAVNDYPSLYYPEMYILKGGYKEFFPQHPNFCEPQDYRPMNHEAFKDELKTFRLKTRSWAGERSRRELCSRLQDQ
DUSP1 inh: blocks human MKP-1 phosphatase activity; 65,000 compounds, 0.15% hits; recombinant MKP-1, OMFP hydrolysis fluorescence; inhibition, %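 (compounds tested at a single concentration somewhere between 10 and 100 µM)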;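 active means inhibition above about 50%, limit read from the data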;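 further: 0% = DMSO max control wells and 100% = wells with enzyme stopped by NaOH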
PLAP act: activators of human placental alkaline phosphatase; purified PLAP enzyme, luminescent substrate read-out; active compounds read high; activation fold at 20 µM; 96,000 compounds, 1.2% hits; AID 696; in the data active means activation fold above about 2
Numbers without * were called inactive; i = inactive; . = no result given; + = active, no number; ! = not confirmed by another sample. Hits are enriched below; roughly 1.4% of the tested compounds scored in any of these assays.

SMILES	HePTP inhibitor	BAP1 block	Cdc25B block	DUSP1 inh	PLAP act
Cc1nn(CCC(=O)NNC(=S)NCC(C)C)c(C)c1Br	.	.	.	.	2.5*
COc1cccc(Oc2cn[nH]c2-c2ccc(OC)cc2O)c1	0.0	i	-4.1	25.8	2.2*
CCc1cc(C(=O)Cc2nc3ccccc3[nH]2)c(O)cc1O	8.6	i	3.2	-16.4	2.3*
Cc1cc(Nc2ccc(N3CCC(C)CC3)cc2)n2ncnc2n1	-6.1	i	-13.7	9.3	2*
Cc1c(C(c2ccc(I)o2)c2c(C)n(C)n(-c3ccccc3)c2=O)c(=O)n(-c2ccccc2)n1C	-0.5	.	.	.	.
Cc1ccc(N2C(=O)c3n[nH]c(C)c3C2c2cccnc2)cc1 (stereo unspecified)	9.5	i	2.5	14.2	2.1*
O=C(NNC(=S)NC(=O)c1ccccc1[N+](=O)[O-])c1ccccc1[N+](=O)[O-]	.	.	.	.	2.5*
O=C(/C=C\c1ccc(-c2cc(Cl)ccc2Cl)o1)c1ccccc1	-2.4	.	.	.	.
Cc1ccc(OCC(=O)Nc2ccc(C(=O)OCC(C)C)cc2)c(C)c1	6.1	.	.	.	.
CCOc1ccc(N(CC(=O)Nc2cccc3cccnc23)S(=O)(=O)c2ccccc2)cc1	-10.7	.	.	.	.
CCOC(=O)c1c(NC(=O)c2ccco2)sc(C(=O)N(CC)CC)c1C	5.4	.	.	.	.
CCn1c(SCC(=O)Nc2nc(-c3ccccc3)cs2)nnc1-c1ccccc1	-21.2	i	11.5	10.4	2*
Cc1ccc(CCNC(=O)CCNS(=O)(=O)c2ccc3c(c2)c(=O)n(C)c(=O)n3C)cc1	5.9	i	1.5	-1.9	1.1
CS(=O)(=O)/N=C(\N)Nc1nc2ccccc2o1	-0.6	.	.	.	.
Oc1c(Br)cc(/C=N/Nc2nnc3c(n2)[nH]c2ccccc23)c(Br)c1O	89.2*	.	.	.	.
O=C(CSc1nnc(-c2csc3c2CCCC3)o1)Nc1ccccc1	6.4	i	-7.6	11.7	2*
CCOC(=O)COc1ccc(/C=N\n2cnnc2)cc1OC	5.6	.	.	.	.
Cn1c(=O)c2cc(S(=O)(=O)NCCC(=O)NCCC3=CCCCC3)ccc2n(C)c1=O	3.0	i	-4.4	57.2*	0.9
COc1cccc(-n2cnc3cccc(N)c32)c1	91.7*!	i	-1.2	0.8	1.2
CCOc1ccc(C(=O)Nc2ccc3oc(-c4ccncc4)nc3c2)cc1Cl	98.5*	.	.	.	.
CCSCCOC(=O)C1=C(C)NC2=C(C(=O)CCC2)C1c1coc2ccccc2c1=O (stereo unspecified)	8.3	i	-4.1	50.1*	1
COC(=O)C1=C(C)NC2=C(C(=O)CCC2)C1c1ccccc1I (stereo unspecified)	.	i	.	.	.
O=C(O)c1ccc(NCCC(=O)c2ccccc2)cc1	-11.8	.	.	.	.
CC(=O)c1ccc(Nc2cc(C)nc3ncnn23)cc1	-10.5	.	.	.	.
O=C1C(Cl)=C(N2CCCCC2)C(=O)N1c1ccccc1	-6.2	i	-12.6	-2.4	1
SMILES	HePTP inhibitor	BAP1 block	Cdc25B block	DUSP1 inh	PLAP act
COc1ccc(/C=C2/Sc3ccccc3C2=O)cc1[N+](=O)[O-]	0.1	.	.	.	.
O=C(c1ccco1)c1coc2ccc(Cl)cc2c1=O	-10.6	.	.	.	.
COc1cccc(-c2nc3sc4c(c3c(=O)[nH]2)CCCC4)c1O	8.6	.	.	.	.
O=C1N=C(N2CCOCC2)S/C1=C/c1ccc(Cl)cc1	101.9*	.	.	.	.
Cc1ccc(C2=NNC(C(O)C(O)C(O)CO)S2)cc1 (stereo unspecified)	.	.	.	.	2.4*
COCc1cc(=O)[nH]c(Nc2nc(C)c3cc(OC)ccc3n2)n1	.	.	.	.	2.1*
COC(=O)CCC(=O)NNc1ccc([N+](=O)[O-])cc1	59.8*	.	.	.	.
CCOc1cc(S(=O)(=O)NCc2ccccn2)c(C)cc1C	-9.3	i	-6.5	14.1	2.2*
CCCNC(=O)CCC(NS(=O)(=O)c1ccc(C)cc1)C(=O)NCCC (stereo unspecified)	14.1	i	-5.1	-0.6	0.9
Cc1ccc(N=Nc2c(=O)[nH]n3c(=O)cc(C)[nH]c23)cc1	.	.	.	.	2.1*
Cc1nn(C(C)C(=O)NCc2ccccc2)c(C)c1[N+](=O)[O-] (stereo unspecified)	.	.	.	.	0.9
COC(=O)C1=NNC2C(=O)N(c3ccc(Cl)cc3)C(=O)C12 (stereo unspecified)	-7.9	.	.	.	.
COc1ccccc1OCCOc1ccc(Br)cc1/C=N/n1cnnc1	-1.2	.	.	.	.
O=C(CCC1CCCCC1)Nc1ncn[nH]1	6.1	i	-16.8	-5.7	2*
O=C(Nc1ccc([N+](=O)[O-])cc1)c1cc(=O)c2ccccc2o1	.	i	.	.	.
O=C(CSc1ncn[nH]1)Nc1nnc(-c2ccccc2)s1	-7.1	i	-4.8	-5.0	2.3*
CCN(CC)C(=O)c1cc2c(=O)n3cccc(C)c3nc2n1C	2.8	.	74.4*	15.1	1.1
Cc1nc(SCC(=O)c2ccc(F)cc2)n[nH]1	1.2	i	-1.1	-5.8	2.3*
O=C(Cc1cccc2ccccc12)NCC1(c2ccccc2)CCOCC1	13.4	.	.	.	.
CCOc1ccc(N(CC(=O)NCCSc2ccc(Cl)cc2)S(C)(=O)=O)cc1	7.2	.	.	.	.
COC(=O)c1cc(NC(=O)c2ccccc2OC)cc(C(=O)OC)c1	-8.6	.	.	.	.
O=C(O)CCCCCN1C(=O)C(=O)/C(=C(/O)c2ccc([N+](=O)[O-])cc2)C1c1ccc2c(c1)OCO2 (stereo unspecified)	104.2*	.	.	.	.
O=C(CSc1nc2ccccc2c(=O)[nH]1)Nc1ccc(S(=O)(=O)N2CCCC2)cc1	-10.7	i	0.0	53.2*	1.2
COc1cc(/C=C2/C(=O)NN(c3ccc(Cl)cc3)C2=O)cc(Br)c1O	91.8*	.	.	.	.
O=C(/C=C\c1ccco1)Oc1ccc(/C=N\NC(=O)c2cncc(Br)c2)cc1	57.5*	.	.	.	.
SMILES	HePTP inhibitor	BAP1 block	Cdc25B block	DUSP1 inh	PLAP act
Cc1cc(C)c2nc(N3CCC(C(=O)NCCCN4CCCCC4)CC3)sc2c1	.	.	.	.	2*
CCCCCCC1CCC(C(=O)NC(CCSC)C(=O)NC(C(=O)OC)C(C)C)CC1 (stereo unspecified)	.	.	.	.	2.2*
C=C(C)Cn1c(SCC(=O)c2ccc(OC)cc2)nnc1-c1ccc(Br)cc1	-2.1	.	.	.	.
Cc1ccc(S(=O)(=O)NN2C(=O)/C(=C/c3ccc(Cl)cc3Cl)SC2=S)cc1	-5.3	.	.	.	.
O=C(O)c1ccc([N+](=O)[O-])c2c1NC(c1ccccc1)C1CC=CC21 (stereo unspecified)	87.6*	.	.	.	.
CCCN1CCc2c(sc3[nH]c(=S)n(CCc4ccccc4)c(=O)c23)C1	7.1	.	.	.	.
COc1ccc(CCNC(=O)c2cc(-c3ccc(C)c(C)c3O)n[nH]2)cc1OC	.	.	.	.	2.1*
CCCNC(=O)CCC(=O)Nc1ncc(-c2ccc(C)cc2)n1C	-4.0	i	5.7	30.6	2.2*
Cc1nn(C(C)C(=O)O)c(=O)c2c1sc1ccccc12 (stereo unspecified)	4.8	i	3.9	29.1	.
COc1ccc(C)cc1NS(=O)(=O)c1ccc(Cl)cc1	2.6	.	.	.	.
CC(=O)c1ccc(-n2nnnc2SCC(=O)Nc2cccc(NC(=O)c3ccco3)c2)cc1	.	.	.	.	0.9
CCCCCC1CCC(C(=O)O)CC1 (stereo unspecified)	3.8	i	-4.4	53.7*	1.2
Cc1cc(NC(=O)c2ccc(S(=O)(=O)N3CCOCC3)cc2)nc2c1c(=O)oc1ccccc12	-5.0	.	-2.5	36.3	1.4
O=C(O)c1ccc(-c2ccc(C=C3C(=O)c4ccccc4C3=O)o2)cc1Cl	52.1*	.	.	.	.
Cc1cccc(OCC(O)CN2C(=O)NC(C)(C)C2=O)c1 (stereo unspecified)	103.6*	.	.	.	.
Cc1ccc(-c2csc(C3C(N)=NC(S)=C(C#N)C34CCCCC4)n2)cc1 (stereo unspecified)	.	.	.	.	2.4*
O=C(CSc1ccccn1)Nc1ccc2c(c1)C(=O)c1ccccc1C2=O	105.2*	.	.	.	.
